Measurements: publication PMC7862700, “An all-to-all approach to the identification of sequence-specific readers for epigenetic DNA modifications on cytosine”

What was measured:
Test in all cases: DAPPL (digital affinity profiling via proximity ligation, sequencing); 10 mM Tris-HCl pH 7.5, 50 mM NaCl, 1 mM DTT, 4% glycerol, room temperature, 30 min; GST-TFs on glutathione beads, 16-mer random dsDNA library, 0.1% formaldehyde crosslink after washing; high values mean tight binding
FLI1 = target: T1, FLI1 (Homo sapiens, UniProt Q01543 1-452); settings: protein: recombinant; tags: N-terminal GST; dsDNA, one strand shown
T1 sequence: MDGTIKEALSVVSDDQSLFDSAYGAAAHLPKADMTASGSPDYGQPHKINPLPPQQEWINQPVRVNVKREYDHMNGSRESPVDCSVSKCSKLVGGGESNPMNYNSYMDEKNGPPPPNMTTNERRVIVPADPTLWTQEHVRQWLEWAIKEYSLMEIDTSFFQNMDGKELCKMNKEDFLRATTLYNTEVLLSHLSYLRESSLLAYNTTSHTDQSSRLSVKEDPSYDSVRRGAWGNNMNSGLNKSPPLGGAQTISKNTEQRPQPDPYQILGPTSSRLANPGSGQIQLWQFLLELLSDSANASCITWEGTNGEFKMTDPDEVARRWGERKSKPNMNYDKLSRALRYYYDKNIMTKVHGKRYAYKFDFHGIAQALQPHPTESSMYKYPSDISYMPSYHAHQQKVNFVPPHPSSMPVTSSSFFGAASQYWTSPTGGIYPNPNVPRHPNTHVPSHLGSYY
Summary of the method: (§1)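 Human transcription factors carrying a GST fusion were produced in yeast, bound to glutathione beads, tagged with DNA barcodes and pooled together with a tag-only sample. Each pool was held with 200 nmole of a random double-stranded 16-mer DNA library in Tris/NaCl/DTT/glycerol buffer for 30 min at room temperature, then washed, crosslinked in 0.1% formaldehyde, proximity-ligated with BsaI/T4 ligase (1 h, 37 °C), PCR-amplified and sequenced on an Illumina NextSeq500. Binding signal is the read frequency of each hexamer for a given factor divided by its frequency in the tag-only sample.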

ELK1 = target: T2, ELK1 (Homo sapiens, UniProt P19419 1-428); settings: protein: recombinant; tags: N-terminal GST; dsDNA, one strand shown
T2 sequence: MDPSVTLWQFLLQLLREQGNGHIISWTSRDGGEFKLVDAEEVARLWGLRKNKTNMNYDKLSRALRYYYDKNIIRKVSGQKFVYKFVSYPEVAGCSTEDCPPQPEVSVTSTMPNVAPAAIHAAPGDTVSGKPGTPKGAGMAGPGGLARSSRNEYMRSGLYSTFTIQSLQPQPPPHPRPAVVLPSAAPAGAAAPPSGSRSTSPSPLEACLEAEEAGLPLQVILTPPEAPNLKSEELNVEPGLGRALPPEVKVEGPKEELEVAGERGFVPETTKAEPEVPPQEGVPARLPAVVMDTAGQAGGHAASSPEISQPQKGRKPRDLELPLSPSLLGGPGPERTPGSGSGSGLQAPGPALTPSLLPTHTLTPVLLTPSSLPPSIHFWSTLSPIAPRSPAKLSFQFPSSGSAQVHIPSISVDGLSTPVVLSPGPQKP
Summary of the method: as §1

GABPA = target: T3, GABPA (Homo sapiens, UniProt Q06546 1-454); settings: protein: recombinant; tags: N-terminal GST; dsDNA, one strand shown
T3 sequence: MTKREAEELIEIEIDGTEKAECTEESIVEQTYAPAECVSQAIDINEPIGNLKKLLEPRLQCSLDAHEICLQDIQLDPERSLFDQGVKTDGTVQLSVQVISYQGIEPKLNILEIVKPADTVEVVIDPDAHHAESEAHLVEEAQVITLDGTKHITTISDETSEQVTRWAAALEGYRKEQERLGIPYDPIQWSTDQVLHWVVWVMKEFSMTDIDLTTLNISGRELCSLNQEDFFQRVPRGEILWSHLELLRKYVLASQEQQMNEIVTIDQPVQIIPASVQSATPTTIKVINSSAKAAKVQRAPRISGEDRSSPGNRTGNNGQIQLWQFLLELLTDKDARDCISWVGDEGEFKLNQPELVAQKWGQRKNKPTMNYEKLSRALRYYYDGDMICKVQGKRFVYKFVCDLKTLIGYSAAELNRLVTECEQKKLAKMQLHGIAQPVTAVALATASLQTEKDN
Summary of the method: as §1

ERG = target: T4, ERG (Homo sapiens, UniProt P11308 1-479); settings: protein: recombinant; tags: N-terminal GST; dsDNA, one strand shown
T4 sequence: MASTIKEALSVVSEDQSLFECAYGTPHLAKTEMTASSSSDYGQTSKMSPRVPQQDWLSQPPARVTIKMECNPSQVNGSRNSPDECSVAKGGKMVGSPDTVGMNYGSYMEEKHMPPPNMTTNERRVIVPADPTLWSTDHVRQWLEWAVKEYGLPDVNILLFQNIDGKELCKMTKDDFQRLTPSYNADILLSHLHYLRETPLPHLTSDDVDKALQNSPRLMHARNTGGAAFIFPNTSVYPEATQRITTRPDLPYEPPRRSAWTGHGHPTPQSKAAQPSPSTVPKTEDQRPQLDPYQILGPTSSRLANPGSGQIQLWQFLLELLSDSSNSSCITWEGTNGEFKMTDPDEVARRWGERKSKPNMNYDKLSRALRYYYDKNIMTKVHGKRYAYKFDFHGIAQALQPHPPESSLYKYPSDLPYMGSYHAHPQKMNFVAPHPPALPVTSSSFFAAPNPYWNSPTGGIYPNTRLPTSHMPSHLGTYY
Summary of the method: as §1

ELF1 = ELF1 (Homo sapiens, UniProt P32519 1-619); settings: protein: recombinant; tags: N-terminal GST; dsDNA, one strand shown
Summary of the method: as §1

EHF = target: T5, EHF (Homo sapiens, UniProt Q9NZC4 1-300); settings: protein: recombinant; tags: N-terminal GST; dsDNA, one strand shown
T5 sequence: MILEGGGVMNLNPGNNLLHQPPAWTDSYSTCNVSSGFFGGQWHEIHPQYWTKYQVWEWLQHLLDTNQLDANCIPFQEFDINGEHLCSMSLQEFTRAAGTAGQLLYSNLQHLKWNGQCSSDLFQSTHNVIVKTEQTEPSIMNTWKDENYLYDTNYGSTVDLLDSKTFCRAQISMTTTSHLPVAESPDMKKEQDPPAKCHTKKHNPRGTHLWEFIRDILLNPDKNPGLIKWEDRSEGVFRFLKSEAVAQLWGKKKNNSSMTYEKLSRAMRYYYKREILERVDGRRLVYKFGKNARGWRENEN
Summary of the method: as §1

SPI1 = SPI1 (Homo sapiens, UniProt P17947 1-270); settings: protein: recombinant; tags: N-terminal GST; dsDNA, one strand shown
Summary of the method: as §1

SPIB = SPIB (Homo sapiens, UniProt Q01892 1-262); settings: protein: recombinant; tags: N-terminal GST; dsDNA, one strand shown
Summary of the method: as §1

ELK3 = target: T6, ELK3 (Homo sapiens, UniProt P41970 1-407); settings: protein: recombinant; tags: N-terminal GST; dsDNA, one strand shown
T6 sequence: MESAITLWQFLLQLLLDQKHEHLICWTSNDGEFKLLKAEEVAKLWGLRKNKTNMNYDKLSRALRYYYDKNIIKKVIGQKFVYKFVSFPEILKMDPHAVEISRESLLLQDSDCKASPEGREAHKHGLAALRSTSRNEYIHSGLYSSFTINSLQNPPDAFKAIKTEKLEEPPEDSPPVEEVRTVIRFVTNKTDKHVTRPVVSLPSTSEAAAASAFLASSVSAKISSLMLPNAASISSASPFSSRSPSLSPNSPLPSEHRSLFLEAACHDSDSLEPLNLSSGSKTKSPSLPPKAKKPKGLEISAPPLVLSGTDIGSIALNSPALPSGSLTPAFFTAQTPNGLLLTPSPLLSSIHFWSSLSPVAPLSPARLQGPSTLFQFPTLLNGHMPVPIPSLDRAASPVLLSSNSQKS
Summary of the method: as §1

FEV = target: T7, FEV (Homo sapiens, UniProt Q99581 1-238); settings: protein: recombinant; tags: N-terminal GST; dsDNA, one strand shown
T7 sequence: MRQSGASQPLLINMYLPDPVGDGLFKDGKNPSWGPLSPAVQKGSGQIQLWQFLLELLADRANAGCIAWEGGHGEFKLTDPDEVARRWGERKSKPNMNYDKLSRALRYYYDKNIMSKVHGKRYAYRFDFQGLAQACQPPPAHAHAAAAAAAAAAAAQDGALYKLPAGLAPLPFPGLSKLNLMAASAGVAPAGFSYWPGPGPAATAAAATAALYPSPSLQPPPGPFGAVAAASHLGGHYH
Summary of the method: as §1

ETV5 = ETV5 (Homo sapiens, UniProt P41161 1-510); settings: protein: recombinant; tags: N-terminal GST; dsDNA, one strand shown
Summary of the method: as §1

HSF1 = HSF1 (Homo sapiens, UniProt Q00613 1-529); settings: protein: recombinant; tags: N-terminal GST; chain copies: 3; dsDNA, one strand shown
Summary of the method: as §1

SPIC = target: T8, SPIC (Homo sapiens, UniProt Q8N5J4 1-248); settings: protein: recombinant; tags: N-terminal GST; dsDNA, one strand shown
T8 sequence: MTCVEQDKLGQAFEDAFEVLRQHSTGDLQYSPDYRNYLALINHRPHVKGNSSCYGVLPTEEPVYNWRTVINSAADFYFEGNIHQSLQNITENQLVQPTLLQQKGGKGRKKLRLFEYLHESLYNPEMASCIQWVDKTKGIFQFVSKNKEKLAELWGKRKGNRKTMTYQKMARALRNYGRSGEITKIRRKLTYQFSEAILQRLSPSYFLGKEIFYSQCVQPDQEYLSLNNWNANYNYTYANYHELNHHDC
Summary of the method: as §1

ELF4 = ELF4 (Homo sapiens, UniProt Q99607 1-663); settings: protein: recombinant; tags: N-terminal GST; dsDNA, one strand shown
Summary of the method: as §1

ELK4 = target: T9, ELK4 (Homo sapiens, UniProt P28324-2 1-405); settings: protein: recombinant; tags: N-terminal GST; dsDNA, one strand shown
T9 sequence: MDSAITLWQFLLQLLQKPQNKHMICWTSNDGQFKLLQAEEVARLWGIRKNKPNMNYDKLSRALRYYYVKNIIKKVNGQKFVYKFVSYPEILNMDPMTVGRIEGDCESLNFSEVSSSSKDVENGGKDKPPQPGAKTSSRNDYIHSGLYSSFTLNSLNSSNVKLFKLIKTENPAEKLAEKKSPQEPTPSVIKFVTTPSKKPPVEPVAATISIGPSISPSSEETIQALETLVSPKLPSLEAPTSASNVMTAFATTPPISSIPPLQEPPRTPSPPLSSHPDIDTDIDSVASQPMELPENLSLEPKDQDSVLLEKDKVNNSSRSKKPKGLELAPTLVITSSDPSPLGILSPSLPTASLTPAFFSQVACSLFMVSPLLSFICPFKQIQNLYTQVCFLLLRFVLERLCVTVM
Summary of the method: as §1

ETV2 = target: T10, ETV2 (Homo sapiens, UniProt O00321 1-342); settings: protein: recombinant; tags: N-terminal GST; dsDNA, one strand shown
T10 sequence: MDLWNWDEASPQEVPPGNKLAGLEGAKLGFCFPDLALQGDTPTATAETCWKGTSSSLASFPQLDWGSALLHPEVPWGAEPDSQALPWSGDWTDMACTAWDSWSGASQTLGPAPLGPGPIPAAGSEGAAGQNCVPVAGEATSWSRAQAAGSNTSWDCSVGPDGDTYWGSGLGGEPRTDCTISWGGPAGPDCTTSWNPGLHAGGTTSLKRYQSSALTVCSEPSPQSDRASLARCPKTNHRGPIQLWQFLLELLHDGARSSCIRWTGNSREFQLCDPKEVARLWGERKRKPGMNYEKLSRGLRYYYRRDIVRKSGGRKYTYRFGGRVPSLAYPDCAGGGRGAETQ
Summary of the method: as §1

CRX = CRX (Homo sapiens, UniProt O43186 1-299); settings: protein: recombinant; tags: N-terminal GST; dsDNA, one strand shown
Summary of the method: as §1

ETV1 = ETV1 (Homo sapiens, UniProt P50549 1-477); settings: protein: recombinant; tags: N-terminal GST; dsDNA, one strand shown
Summary of the method: as §1

Sequence of CRX (O43186 whole entry): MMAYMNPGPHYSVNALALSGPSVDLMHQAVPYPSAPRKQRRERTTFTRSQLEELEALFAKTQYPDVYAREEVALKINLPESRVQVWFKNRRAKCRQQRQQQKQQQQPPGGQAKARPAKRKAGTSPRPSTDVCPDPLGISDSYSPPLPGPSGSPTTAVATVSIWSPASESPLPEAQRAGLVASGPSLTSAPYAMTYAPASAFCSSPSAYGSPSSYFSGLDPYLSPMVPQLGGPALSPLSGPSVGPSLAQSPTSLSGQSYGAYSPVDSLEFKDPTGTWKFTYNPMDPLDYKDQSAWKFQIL
Sequence of HSF1 (Q00613 whole entry): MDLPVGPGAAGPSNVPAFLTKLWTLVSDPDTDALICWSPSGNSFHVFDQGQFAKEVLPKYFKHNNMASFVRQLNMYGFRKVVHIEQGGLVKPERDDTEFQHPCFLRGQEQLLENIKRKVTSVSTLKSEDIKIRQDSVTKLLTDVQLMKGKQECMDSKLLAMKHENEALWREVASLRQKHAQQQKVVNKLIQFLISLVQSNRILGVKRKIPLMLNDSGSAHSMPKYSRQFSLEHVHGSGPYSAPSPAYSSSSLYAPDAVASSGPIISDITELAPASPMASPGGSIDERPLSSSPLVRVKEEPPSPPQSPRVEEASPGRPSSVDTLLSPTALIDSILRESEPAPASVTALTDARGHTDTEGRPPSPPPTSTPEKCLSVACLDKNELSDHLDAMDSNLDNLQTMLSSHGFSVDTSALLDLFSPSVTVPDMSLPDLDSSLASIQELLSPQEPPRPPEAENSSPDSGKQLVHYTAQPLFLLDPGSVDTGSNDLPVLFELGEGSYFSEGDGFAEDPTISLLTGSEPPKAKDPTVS
Sequence of ELF4 (Q99607 whole entry): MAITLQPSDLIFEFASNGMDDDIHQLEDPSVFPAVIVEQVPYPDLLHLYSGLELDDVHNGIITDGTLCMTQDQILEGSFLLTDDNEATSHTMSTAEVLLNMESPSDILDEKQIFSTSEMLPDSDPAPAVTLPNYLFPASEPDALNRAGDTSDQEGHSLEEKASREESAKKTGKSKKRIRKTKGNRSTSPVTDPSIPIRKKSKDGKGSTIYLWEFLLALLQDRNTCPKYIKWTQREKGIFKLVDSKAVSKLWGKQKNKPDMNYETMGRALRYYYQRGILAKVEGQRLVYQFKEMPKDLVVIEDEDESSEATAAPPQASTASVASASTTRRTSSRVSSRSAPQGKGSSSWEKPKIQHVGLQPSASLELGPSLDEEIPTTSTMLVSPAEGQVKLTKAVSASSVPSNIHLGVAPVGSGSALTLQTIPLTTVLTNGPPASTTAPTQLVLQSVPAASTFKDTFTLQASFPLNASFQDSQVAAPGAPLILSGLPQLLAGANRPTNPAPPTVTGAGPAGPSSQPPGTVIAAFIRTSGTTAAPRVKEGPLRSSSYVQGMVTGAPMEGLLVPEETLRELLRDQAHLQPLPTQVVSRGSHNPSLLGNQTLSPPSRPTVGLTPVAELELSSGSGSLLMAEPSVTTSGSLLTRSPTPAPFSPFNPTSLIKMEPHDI
Sequence of ETV1 (P50549 whole entry): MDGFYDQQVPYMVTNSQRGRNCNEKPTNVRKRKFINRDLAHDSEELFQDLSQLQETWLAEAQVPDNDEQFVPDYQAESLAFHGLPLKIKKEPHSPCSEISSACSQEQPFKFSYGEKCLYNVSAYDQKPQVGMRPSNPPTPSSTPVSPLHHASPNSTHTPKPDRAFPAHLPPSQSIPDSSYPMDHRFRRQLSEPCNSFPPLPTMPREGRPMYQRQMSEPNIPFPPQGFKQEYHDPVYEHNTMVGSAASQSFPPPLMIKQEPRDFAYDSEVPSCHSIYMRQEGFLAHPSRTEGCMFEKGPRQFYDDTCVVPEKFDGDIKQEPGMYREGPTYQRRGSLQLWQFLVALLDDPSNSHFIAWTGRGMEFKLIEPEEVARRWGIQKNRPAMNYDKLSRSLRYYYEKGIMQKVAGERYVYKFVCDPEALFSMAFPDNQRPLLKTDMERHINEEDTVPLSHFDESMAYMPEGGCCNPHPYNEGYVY
Sequence of ELF1 (P32519 whole entry): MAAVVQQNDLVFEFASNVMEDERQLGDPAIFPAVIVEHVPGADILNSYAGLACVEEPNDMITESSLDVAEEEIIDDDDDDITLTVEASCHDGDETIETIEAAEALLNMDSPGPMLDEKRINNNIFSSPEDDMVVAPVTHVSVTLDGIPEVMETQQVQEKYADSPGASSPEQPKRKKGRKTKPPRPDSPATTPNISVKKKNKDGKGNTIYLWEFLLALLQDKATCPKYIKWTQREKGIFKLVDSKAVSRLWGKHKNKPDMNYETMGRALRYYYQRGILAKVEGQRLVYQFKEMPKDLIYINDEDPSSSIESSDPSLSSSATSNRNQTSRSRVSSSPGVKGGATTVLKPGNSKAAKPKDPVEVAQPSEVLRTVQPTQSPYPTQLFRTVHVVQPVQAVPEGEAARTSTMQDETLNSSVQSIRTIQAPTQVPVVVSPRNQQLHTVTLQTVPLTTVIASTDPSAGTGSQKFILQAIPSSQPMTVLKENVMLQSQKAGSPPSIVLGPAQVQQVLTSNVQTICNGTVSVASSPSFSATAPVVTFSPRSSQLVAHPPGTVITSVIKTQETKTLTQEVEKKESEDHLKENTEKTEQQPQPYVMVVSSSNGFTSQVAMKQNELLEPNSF
Sequence of SPIB (Q01892 whole entry): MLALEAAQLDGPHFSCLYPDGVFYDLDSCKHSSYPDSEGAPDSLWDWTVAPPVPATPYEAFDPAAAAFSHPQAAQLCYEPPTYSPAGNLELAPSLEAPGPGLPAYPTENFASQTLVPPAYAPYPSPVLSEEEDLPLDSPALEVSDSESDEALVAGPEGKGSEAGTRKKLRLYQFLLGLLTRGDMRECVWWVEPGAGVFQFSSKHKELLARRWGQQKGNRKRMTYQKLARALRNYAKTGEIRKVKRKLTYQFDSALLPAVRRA
Sequence of ETV5 (P41161 whole entry): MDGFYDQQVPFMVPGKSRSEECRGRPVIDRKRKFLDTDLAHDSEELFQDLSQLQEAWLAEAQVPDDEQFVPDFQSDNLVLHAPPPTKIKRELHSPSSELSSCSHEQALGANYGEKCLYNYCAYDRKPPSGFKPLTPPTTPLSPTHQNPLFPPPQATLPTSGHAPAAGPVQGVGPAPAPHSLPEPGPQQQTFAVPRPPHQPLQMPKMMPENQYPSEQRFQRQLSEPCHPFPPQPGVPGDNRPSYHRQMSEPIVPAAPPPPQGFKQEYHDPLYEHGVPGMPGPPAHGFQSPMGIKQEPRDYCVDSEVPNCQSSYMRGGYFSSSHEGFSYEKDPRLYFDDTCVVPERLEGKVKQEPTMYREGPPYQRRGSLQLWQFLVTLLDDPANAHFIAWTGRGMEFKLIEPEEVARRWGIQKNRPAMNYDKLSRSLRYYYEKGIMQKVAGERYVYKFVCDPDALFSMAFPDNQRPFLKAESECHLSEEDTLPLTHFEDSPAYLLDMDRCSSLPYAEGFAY

Sequence: ACTCCA
- binding signal (FLI1): 1.15 fold enrichment (6-mer frequency, TF over GST control)
- binding signal (ELK1): 1.24 fold enrichment (6-mer frequency, TF over GST control)
- binding signal (GABPA): 1.29 fold enrichment (6-mer frequency, TF over GST control)
- binding signal (ERG): 1.26 fold enrichment (6-mer frequency, TF over GST control)
- binding signal (ELF1): 1.21 fold enrichment (6-mer frequency, TF over GST control)
- binding signal (EHF): 1.17 fold enrichment (6-mer frequency, TF over GST control)
- binding signal (SPI1): 1.23 fold enrichment (6-mer frequency, TF over GST control)
- binding signal (SPIB): 1.16 fold enrichment (6-mer frequency, TF over GST control)
- binding signal (ELK3): 1.17 fold enrichment (6-mer frequency, TF over GST control)
- binding signal (FEV): 1.21 fold enrichment (6-mer frequency, TF over GST control)
- binding signal (ETV5): 1.24 fold enrichment (6-mer frequency, TF over GST control)
- binding signal (HSF1): 1.14 fold enrichment (6-mer frequency, TF over GST control)
- binding signal (SPIC): 1.18 fold enrichment (6-mer frequency, TF over GST control)
- binding signal (ELF4): 1.23 fold enrichment (6-mer frequency, TF over GST control)
- binding signal (ELK4): 1.05 fold enrichment (6-mer frequency, TF over GST control)
- binding signal (ETV2): 1.15 fold enrichment (6-mer frequency, TF over GST control)
- binding signal (CRX): 1.06 fold enrichment (6-mer frequency, TF over GST control)
- binding signal (ETV1): 1.22 fold enrichment (6-mer frequency, TF over GST control)

Sequence: CTTGTT
- binding signal (FLI1): 1.2 fold enrichment (6-mer frequency, TF over GST control)
- binding signal (ELK1): 1.18 fold enrichment (6-mer frequency, TF over GST control)
- binding signal (GABPA): 1.15 fold enrichment (6-mer frequency, TF over GST control)
- binding signal (ERG): 1.26 fold enrichment (6-mer frequency, TF over GST control)
- binding signal (ELF1): 1.21 fold enrichment (6-mer frequency, TF over GST control)
- binding signal (EHF): 1.31 fold enrichment (6-mer frequency, TF over GST control)
- binding signal (SPI1): 1.25 fold enrichment (6-mer frequency, TF over GST control)
- binding signal (SPIB): 1.29 fold enrichment (6-mer frequency, TF over GST control)
- binding signal (ELK3): 1.3 fold enrichment (6-mer frequency, TF over GST control)
- binding signal (FEV): 1.15 fold enrichment (6-mer frequency, TF over GST control)
- binding signal (ETV5): 1.22 fold enrichment (6-mer frequency, TF over GST control)
- binding signal (HSF1): 1.09 fold enrichment (6-mer frequency, TF over GST control)
- binding signal (SPIC): 1.25 fold enrichment (6-mer frequency, TF over GST control)
- binding signal (ELF4): 1.22 fold enrichment (6-mer frequency, TF over GST control)
- binding signal (ELK4): 1.17 fold enrichment (6-mer frequency, TF over GST control)
- binding signal (ETV2): 1.14 fold enrichment (6-mer frequency, TF over GST control)
- binding signal (CRX): 1.1 fold enrichment (6-mer frequency, TF over GST control)
- binding signal (ETV1): 1.31 fold enrichment (6-mer frequency, TF over GST control)
